Laboratory results reported in PubChem BioAssay (NCATS).
Records with an inconclusive call do not appear. Entries that show only a call come without a potency. Active and inactive are the calls of the source. Unless noted, the call rests on the fitted dose curve; in most records, active means well fitted curve in the direction sought with a large enough effect; inconclusive means small, poorly fitted or top-dose-only effect, or another doubt; inactive means no such curve, though single readings can be large; an effect the other way counts as inactive or inconclusive.

Assays:
[1] = qHTS for differential inhibitors of proliferation of Plasmodium falciparum line Dd2 (AID 1882); further: nearly all actives have a fitted effect of over 65% in size
In short: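 SYBR Green DNA fluorescence (ex 485, em 535 nm) after overnight lysis quantifies parasite growth; compound exposure lasted 72 h at 37 C on infected red cells at 2.5% hematocrit, 0.3% parasitemia (final). Artemisinin 0.29 uM and vehicle wells define normalization.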

[2] = qHTS for differential inhibitors of proliferation of Plasmodium falciparum line W2 (AID 1883); conditions: Plasmodium falciparum W2 proliferation inhibition;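 further: potency means the concentration at half of the fitted maximal effect; parasites grown with compound for 72 h before lysis and staining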
[3] = qHTS for differential inhibitors of proliferation of Plasmodium falciparum line HB3 (AID 1886);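 further: parasites grown with compound for 72 h before SYBR Green readout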
[4] = target: ATP-dependent DNA helicase Q1 (Homo sapiens) (UniProt P46063); test: qHTS Validation Assay for Inhibitors of RecQ-Like Dna Helicase 1 (RECQ1) (AID 2353)
ATP-dependent DNA helicase Q1 (Homo sapiens), sequence (P46063 whole entry, looked up): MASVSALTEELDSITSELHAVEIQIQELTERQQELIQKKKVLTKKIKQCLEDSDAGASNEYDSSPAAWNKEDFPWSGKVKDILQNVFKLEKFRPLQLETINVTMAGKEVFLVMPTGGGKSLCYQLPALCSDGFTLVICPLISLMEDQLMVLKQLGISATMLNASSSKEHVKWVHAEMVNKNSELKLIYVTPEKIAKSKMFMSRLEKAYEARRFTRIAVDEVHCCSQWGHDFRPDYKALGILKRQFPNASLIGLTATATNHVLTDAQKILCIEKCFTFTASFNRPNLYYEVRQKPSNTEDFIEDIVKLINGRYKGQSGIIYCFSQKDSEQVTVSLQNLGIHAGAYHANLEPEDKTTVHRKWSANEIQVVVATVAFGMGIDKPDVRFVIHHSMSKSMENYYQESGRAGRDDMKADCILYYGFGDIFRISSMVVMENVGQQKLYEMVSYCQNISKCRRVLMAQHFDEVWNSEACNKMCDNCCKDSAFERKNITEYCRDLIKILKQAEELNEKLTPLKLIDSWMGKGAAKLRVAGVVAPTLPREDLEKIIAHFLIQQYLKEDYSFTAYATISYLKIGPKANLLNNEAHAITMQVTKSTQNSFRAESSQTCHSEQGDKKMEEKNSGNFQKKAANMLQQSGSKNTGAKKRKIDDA
In short: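 RECQ1T1 50 nM; forked duplex (20 bp + 30-nt ss tails) 200 nM, ATP 2 mM final; pH 8.0, 2 mM MgCl2, 2.5 ug/ml poly(dI-dC); 15 min compound preincubation; discontinuous kinetic read over 2 h at RT.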

[5] = Cytometric Cell-Based qHTS for Inhibitors of the mTORC1 Signaling Pathway in MEF (Tsc2-/-, p53-/-) Cells (AID 2660);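 further: Tsc2 and p53 null MEFs carrying empty vector with compound for 24 h; percent of cells above a phospho-rpS6 to PI ratio cutoff in each well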
In short: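 Readout: Alexa-488 phospho-rpS6 (Ser235/236) intensity divided by PI intensity, thresholded against 7.5 nM rapamycin wells and reported as % positive cells. PI cell count served as the viability measure. Compound exposure was 24 hrs at 37 degree Celsius.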

[6] = High Content Imaging Cell-Based qHTS for Inhibitors of the mTORC1 Signaling Pathway in MEF (Tsc2-/-, p53-/-) Cells (AID 2666); conditions: at 38.3 µM (top of the series);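 further: percent of cells scored positive for phospho-rpS6 Ser235/236 immunostaining by imaging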
In short: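 MEF Tsc2-/- p53-/- (empty vector), DMEM/10% FBS; cpd 24 h 37 °C; PFA fix, Alexa-488 p-rpS6 S235/236 Ab, Hoechst; imaged; rapamycin-defined inhibition; % positive cells/well.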

[7] = High Content Imaging Cell-Based qHTS for Inhibitors of the mTORC1 Signaling Pathway in MEF Cells (AID 2667);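 further: Tsc2-/- p53-/- MEFs stably re-expressing wild-type Tsc2 exposed 24 h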
In short: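 Read-out is the share of phospho-rpS6-positive cells per well, from Hoechst-normalized Alexa-488 Ser235/236 staining imaged on IN Cell. Cells: WT Tsc2-expressing Tsc2-/-, p53-/- MEFs exposed to compound for 24 hrs.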

[8] = Validation screen for small molecules that induce DNA re-replication in MCF 10A normal breast cells (AID 463097); further: nearly all actives have a fitted effect of over 60% in size
In short: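 Read-out is Hoechst total nuclear intensity by fluorescence scanning imager, flagging increased high-DNA-content nuclei. Compounds were incubated with MCF 10A cells for 48 hr (37 C, 5% CO2) before 40 min staining.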

[9] = target: Ubiquitin carboxyl-terminal hydrolase 2 (Homo sapiens) (UniProt O75604); test: qHTS Validation Assay for Inhibitors of Ubiquitin-specific Protease USP2a Using CHOP2 as the Reporter (AID 463106)
In short: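 Fluorescence read-out at Ex 485nm/Em 531nm after 60min RT, following addition of 25nM Ub-CHOP2 plus 25nM reporter substrate to USP2 core (10nM) pretreated 30min with compound. Data normalized to NEM full inhibition; concentration-response curves fitted.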

[10] = target: DNA polymerase III PolC-type (Bacillus subtilis (strain 168)) (UniProt P13267); test: qHTS Validation Assay for the Inhibitors of DNA Replication in Gram-Positive Bacteria (AID 485295);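 further: reconstituted holoenzyme with PolC plus beta clamp SSB and primase; PicoGreen fluorescence of double-stranded DNA made on primed circular M13 template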
DNA polymerase III PolC-type (Bacillus subtilis (strain 168)), sequence (P13267 whole entry, looked up): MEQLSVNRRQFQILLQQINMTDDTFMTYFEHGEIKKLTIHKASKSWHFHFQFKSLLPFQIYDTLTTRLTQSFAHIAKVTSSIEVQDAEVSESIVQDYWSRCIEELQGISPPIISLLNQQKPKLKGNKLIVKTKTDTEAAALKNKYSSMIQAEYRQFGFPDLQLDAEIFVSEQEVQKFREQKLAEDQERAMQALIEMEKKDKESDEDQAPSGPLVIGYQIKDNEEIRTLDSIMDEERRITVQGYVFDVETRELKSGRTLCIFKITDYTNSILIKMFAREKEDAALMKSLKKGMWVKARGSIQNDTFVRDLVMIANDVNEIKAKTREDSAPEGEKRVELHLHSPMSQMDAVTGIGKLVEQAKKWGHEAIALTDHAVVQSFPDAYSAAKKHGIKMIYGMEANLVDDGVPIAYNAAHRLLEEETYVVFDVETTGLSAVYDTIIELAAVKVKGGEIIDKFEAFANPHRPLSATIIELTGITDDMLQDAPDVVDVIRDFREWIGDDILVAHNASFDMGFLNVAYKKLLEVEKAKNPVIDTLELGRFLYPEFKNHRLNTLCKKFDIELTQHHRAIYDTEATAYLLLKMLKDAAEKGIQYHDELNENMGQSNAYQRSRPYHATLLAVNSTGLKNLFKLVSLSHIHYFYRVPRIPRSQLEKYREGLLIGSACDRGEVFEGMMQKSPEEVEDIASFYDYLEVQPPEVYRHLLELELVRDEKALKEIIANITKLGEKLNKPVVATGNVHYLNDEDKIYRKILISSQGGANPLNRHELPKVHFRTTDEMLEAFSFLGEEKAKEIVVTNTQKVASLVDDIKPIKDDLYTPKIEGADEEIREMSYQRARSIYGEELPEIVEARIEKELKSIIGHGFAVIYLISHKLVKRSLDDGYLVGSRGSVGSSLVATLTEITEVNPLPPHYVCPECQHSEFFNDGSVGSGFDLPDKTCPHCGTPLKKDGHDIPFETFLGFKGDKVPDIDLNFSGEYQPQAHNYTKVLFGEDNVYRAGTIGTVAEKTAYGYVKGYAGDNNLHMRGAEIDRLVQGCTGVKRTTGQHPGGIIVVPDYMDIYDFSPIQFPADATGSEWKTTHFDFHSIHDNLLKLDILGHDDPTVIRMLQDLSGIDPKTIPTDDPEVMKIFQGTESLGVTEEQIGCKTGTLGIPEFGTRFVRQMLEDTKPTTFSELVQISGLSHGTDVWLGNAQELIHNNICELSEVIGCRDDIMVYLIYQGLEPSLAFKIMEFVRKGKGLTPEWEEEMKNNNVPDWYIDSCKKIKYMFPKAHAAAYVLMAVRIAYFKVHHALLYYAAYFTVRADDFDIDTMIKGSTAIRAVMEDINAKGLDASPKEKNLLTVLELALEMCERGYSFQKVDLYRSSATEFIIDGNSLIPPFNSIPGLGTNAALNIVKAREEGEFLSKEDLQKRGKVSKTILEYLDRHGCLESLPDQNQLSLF
In short: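 Double-stranded DNA product detected by PicoGreen fluorescence after EDTA quench. Compound incubated with B. subtilis holoenzyme (PolC, beta subunit, SSB, primase) before substrate addition; primed replication of M13Gori with dNTPs and NTPs at room temperature; DMSO defines 0% inhibition.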

[11] = target: Tumor susceptibility gene 101 protein (Homo sapiens) (UniProt Q99816); test: qHTS Validation Assay for Iinhibitors of HIV-1 Budding by Blocking the Interaction of PTAP/TSG101 (AID 485342; calls by dose curve)
Tumor susceptibility gene 101 protein (Homo sapiens), sequence (Q99816 whole entry, looked up, the tested form may be a part): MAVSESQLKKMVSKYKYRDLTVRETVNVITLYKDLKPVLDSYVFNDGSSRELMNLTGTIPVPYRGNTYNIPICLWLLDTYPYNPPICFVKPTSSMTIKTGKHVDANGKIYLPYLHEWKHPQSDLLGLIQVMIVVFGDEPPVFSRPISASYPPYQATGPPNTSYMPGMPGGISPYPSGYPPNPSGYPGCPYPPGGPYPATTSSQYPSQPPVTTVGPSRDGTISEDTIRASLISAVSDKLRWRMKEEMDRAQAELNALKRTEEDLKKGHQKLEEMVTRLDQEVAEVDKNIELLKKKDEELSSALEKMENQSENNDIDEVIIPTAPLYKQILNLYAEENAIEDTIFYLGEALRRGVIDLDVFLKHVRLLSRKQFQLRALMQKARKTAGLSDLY
In short: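 Fluorescence polarization of 50 nM FITC-PTAP peptide bound to 10 uM Tsg101 binding domain was read after 20 min room-temperature incubation with compounds, in 10 mM HEPES pH 7.5, 0.15 M NaCl, 0.01% Tween 20.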

[12] = target: Beta-2 adrenergic receptor (Homo sapiens) (UniProt P07550); test: qHTS validation assay of beta-arrestin-biased ligands of beta2-adrenergic receptor (AID 485366)
Beta-2 adrenergic receptor (Homo sapiens), sequence (P07550 whole entry, looked up): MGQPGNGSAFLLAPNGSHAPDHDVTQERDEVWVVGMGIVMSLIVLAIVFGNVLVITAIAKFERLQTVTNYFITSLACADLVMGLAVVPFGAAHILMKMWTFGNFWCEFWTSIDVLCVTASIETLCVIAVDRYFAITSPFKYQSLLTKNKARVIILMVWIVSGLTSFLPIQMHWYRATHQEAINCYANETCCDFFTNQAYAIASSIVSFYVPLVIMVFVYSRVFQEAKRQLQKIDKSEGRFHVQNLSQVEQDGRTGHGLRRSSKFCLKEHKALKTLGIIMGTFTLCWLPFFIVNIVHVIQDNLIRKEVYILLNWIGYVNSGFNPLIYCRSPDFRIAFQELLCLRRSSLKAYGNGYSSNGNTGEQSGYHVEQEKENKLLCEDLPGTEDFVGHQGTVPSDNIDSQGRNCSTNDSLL
In short: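 Agonist activity is measured as luciferase luminescence downstream of beta-arrestin recruitment to recombinant beta2-AR in Tango cells. Exposure lasts 18 hr at 37 degrees C, and curves are categorized by r2, response size and activity.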

[13] = target: ATP-dependent 6-phosphofructokinase (Trypanosoma brucei brucei) (UniProt O15648); test: qHTS Validation Assay to Find Inhibitors of T. brucei phosphofructokinase (AID 485368); conditions: T. brucei PFK enzyme assay, qHTS 7-point titration; at 57.5 µM (top of the series)
In short: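 Inhibition derived from concentration-response curves of luminescence, ranked by r2, response size and curve class; the underlying reaction used 1.25 nM PFK, 0.1 mM ATP and 0.5 mM F6P, 45 min, room temperature.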

[14] = target: Thioredoxin reductase 1, cytoplasmic (Rattus norvegicus) (UniProt O89049); test: qHTS Assay for Substrates of Mammalian Selenoprotein Thioredoxin Reductase 1 (TrxR1) (AID 488772);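 further: a drop in NADPH fluorescence below the no-compound background marks a TrxR1 substrate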
Thioredoxin reductase 1, cytoplasmic (Rattus norvegicus), sequence (O89049 whole entry, looked up): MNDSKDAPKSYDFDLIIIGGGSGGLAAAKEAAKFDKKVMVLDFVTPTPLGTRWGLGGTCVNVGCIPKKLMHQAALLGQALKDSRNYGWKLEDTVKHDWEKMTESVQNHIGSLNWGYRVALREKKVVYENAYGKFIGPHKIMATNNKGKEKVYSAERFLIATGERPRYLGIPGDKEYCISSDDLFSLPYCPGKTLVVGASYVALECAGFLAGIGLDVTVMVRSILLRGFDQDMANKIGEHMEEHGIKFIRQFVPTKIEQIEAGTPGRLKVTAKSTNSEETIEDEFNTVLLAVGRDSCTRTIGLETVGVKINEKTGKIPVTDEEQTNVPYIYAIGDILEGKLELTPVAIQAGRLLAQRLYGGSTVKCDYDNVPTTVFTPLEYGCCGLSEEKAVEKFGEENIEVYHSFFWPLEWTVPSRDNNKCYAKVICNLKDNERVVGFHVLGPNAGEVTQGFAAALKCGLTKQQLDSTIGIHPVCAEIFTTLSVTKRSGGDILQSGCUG
In short: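 In this dual-purpose format, potential substrates are identified from the first fluorescence read after selenite addition, not from the 8-minute delta. Rat enzyme is preincubated with NADPH and then with compound at ~22 deg C.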

[15] = target: Thioredoxin reductase 1, cytoplasmic (Rattus norvegicus) (UniProt O89049); test: qHTS Assay for Inhibitors of Mammalian Selenoprotein Thioredoxin Reductase 1 (TrxR1) (AID 488773);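 further: drop in NADPH fluorescence over an 8 min run after selenite addition; nearly all actives have a fitted effect of over 40% in size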
In short: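 Inhibition is scored from the loss of NADPH fluorescence between first and last reads of an 8-min kinetic run. Selenite (400 uM) was the substrate, added after 15 min compound preincubation at room temperature.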

[16] = target: Flap endonuclease 1 (Homo sapiens) (UniProt P39748); test: qHTS Validation Assay for the Inhibitors of Human Flap endonuclease 1 (FEN1) (AID 488816)
Flap endonuclease 1 (Homo sapiens), sequence (P39748 whole entry, looked up): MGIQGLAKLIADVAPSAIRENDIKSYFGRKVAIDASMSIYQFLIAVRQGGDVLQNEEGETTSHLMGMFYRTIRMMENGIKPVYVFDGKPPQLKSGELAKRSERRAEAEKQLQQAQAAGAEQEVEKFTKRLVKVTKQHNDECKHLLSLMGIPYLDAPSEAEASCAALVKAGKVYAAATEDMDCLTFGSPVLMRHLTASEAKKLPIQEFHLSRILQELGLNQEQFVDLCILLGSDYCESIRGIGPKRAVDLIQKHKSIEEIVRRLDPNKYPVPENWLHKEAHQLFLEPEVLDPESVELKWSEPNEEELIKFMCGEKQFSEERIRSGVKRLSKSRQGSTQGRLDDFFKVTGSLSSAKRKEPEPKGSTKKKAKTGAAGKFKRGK
In short: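 Enzyme reagent 10 nM; cpds pinned; 15 min RT preinc.; substrate 50 nM final; reads t=0 and 15 min; no-enzyme buffer wells as neg. control; normalized data, 4-parameter Hill fit.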

[17] = target: M-phase phosphoprotein 8 (Homo sapiens) (UniProt Q99549); test: qHTS Validation Assay for Inhibitors for MPP8 Chromodomain Interactions with Methylated Histone Tails (AID 488949);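 further: AlphaScreen signal from MPP8 chromodomain bound to biotinylated H3K9me3 peptide; top concentration of the series differs between compounds; nearly all actives have a fitted effect of over 55% in size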
M-phase phosphoprotein 8 (Homo sapiens), sequence (Q99549 whole entry, looked up): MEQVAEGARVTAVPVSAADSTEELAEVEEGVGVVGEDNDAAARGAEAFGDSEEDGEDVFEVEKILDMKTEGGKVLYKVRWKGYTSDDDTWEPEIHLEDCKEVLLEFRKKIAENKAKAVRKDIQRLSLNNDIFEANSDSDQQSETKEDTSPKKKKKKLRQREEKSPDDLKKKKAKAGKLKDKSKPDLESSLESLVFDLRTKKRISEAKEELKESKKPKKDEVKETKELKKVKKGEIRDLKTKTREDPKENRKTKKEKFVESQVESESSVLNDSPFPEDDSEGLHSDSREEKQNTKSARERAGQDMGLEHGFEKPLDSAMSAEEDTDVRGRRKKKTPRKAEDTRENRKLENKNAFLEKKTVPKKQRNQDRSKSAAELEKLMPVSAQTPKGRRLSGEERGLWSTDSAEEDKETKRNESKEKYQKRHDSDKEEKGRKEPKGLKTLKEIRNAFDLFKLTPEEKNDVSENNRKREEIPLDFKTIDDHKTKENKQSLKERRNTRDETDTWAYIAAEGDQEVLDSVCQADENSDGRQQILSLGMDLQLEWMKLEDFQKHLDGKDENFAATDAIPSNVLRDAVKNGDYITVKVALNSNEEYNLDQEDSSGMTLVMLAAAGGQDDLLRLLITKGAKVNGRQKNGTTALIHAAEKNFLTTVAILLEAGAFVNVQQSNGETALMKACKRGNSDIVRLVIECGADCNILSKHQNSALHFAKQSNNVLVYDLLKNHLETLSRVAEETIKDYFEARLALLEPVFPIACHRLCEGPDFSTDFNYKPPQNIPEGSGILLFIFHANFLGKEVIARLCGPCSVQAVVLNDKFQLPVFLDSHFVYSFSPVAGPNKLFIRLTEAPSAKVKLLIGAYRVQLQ
In short: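 AlphaScreen proximity signal from streptavidin donor and Ni-chelate acceptor beads (10 ug/mL each) reported binding of MPP8 to trimethyl-K9 H3(1-18) peptide, both at 50 nM. The complex formed 30 min before a 30 min compound exposure at room temperature, in PBS pH 7.4.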

[18] = target: RecQ-like DNA helicase BLM (Homo sapiens) (UniProt P54132); test: qHTS Validation Assay for Inhibitors of Bloom's syndrome helicase (BLM) (AID 2364)
In short: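 50 nM BLM preincubated 15 min at room temperature with compound in pH 8.0 Tris buffer containing 2.5 ug/ml poly(dI-dC); started with 200 nM TAMRA/BHQ-2 forked duplex and 2 mM ATP (final). Unwinding read as TAMRA fluorescence increase, two reads 2 h apart.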

[19] = Quantitative high throughput screen for delayed death inhibitors of the malarial parasite plastid, 96 hour incubation (AID 488745); conditions: Plasmodium falciparum growth; further: potency means the concentration at half of the fitted maximal effect; nearly all actives have a fitted effect of over 70% in size
In short: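 Readout is firefly luciferase luminescence from an integrated reporter in P. falciparum; lower signal marks inhibited growth. Cultures at 2% hematocrit and 0.1% parasitemia were treated with compound across two generations (96 h, 37 C, 5% CO2).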

[20] = Quantitative high throughput screen for delayed death inhibitors of the malarial parasite plastid, 48 hour incubation (AID 488752); conditions: Plasmodium falciparum growth; further: potency means the concentration at half of the fitted maximal effect; nearly all actives have a fitted effect of over 65% in size
In short: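 First, compound was pinned into RPMI 1640 medium containing 0.5% Albumax. Next, reporter-parasite-infected erythrocytes were added to 2% hematocrit and 0.1% parasitemia. After 48 h at 37 C under 5% CO2, luciferase detection reagent was added and luminescence read.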

SMILES	outcome [1]	Potency [2]	outcome [3]	outcome [4]	outcome [5]	outcome [6]	outcome [7]	outcome [8]	outcome [9]	outcome [10]	outcome [11]	outcome [12]	outcome [13]	outcome [14]	outcome [15]	outcome [16]	outcome [17]	outcome [18]	Potency [19]	Potency [20]
O=c1c2ccccc2nc2n1CCc1c-2[nH]c2ccccc12	inactive	12.6 µM (active)	inactive	inactive	inactive	inactive	inactive	inactive	inactive	inactive	inactive	inactive	inactive	inactive	inactive	inactive	inactive			
CC[C@H](CO)Nc1nc(NCc2ccccc2)c2ncn(C(C)C)c2n1				inactive													inactive	inactive	1.04 µM (active)	4.65 µM (active)
